The structures appear in SMILES notation. Hit rate of the full screen: of about 1,800 compounds, about 410 (23%) were called active. Only a sample is shown. Potency and affinity values are given separately. A number with no mark means an inactive call. How the calls were made is not given here.

This note sets out measurements from PubChem BioAssay AID588742 (Southern Research Specialized Biocontainment Screening …, 2011).

This experiment is described as follows: Vero cell cytotoxicity, cytotoxicity control for flavivirus capping enzyme inhibitors (AID 588742). As to conditions: Vero cells viability, cytotoxicity counter-screen; series mostly up to 40 µM; viability: at the top concentration. (In general: Counterscreens check selectivity or assay interference.)
For `C=CCOc1ccc(C(c2c(C(=O)O)[nH]c3ccccc23)c2c(C(=O)O)[nH]c3ccccc23)cc1`, the viability (in general, a read-out of living cells in per cent, often relative to untreated cells) is 94.7%.
Next, `COc1cccc(C=Nc2cc(C(C)C)c(O)cc2C)c1O`: 101%.
Next, `O=C(O)COc1ccccc1/C=N/NC(=O)c1cc(-c2ccc(Cl)cc2)nc2ccccc12`: 84.9%; `Cc1c(Cl)cccc1NS(=O)(=O)c1ccc2c(c1)C1C=CCC1C(c1ccc(C(=O)O)cc1)N2` (centres undefined): 94.9%.
Next, `CCOc1ccc(N(C)C(=O)CCc2nnc3ccc(N4CCCC4)nn23)cc1`: 97.5%.
In the case of `Cn1c(SCC(=O)N2CCCCC2)nc2cccnc21`, the “viability” value was 101%.
Next, `O=C1NC2=C(C(=O)CCC2)C(c2ccccc2[N+](=O)[O-])N1` (centres undefined): 111%; `Nc1sc2c(c1C(=O)NC1CC1)CCCC2`: 95.7%.
In the case of `O=C(CCCN1C(=O)/C(=C/c2ccco2)SC1=S)Nc1cccc(C(=O)O)c1` it was 111%.
In the case of `COc1ccc(N2CCC(CNC(=S)Nc3c(C)cccc3C)C2)cc1` (centres undefined) it was 90.4%; in that of `CC(Cc1cccc(C(F)(F)F)c1)NCCOC(=O)c1ccccc1` (centres undefined), 112%.
With `O=C(Cc1cnn(-c2ccccc2)c1)c1ccc(O)c(O)c1O`, the “viability” value is 113%.
Next, `Cc1ccc(S(=O)(=O)ON2C(=O)c3ccccc3C2=O)c(C)c1`: 92.6%.
As for `O=c1c(C(c2ccc(O)cc2)c2c(O)nc3n(c2=O)CCCS3)c(O)nc2n1CCCS2`, the “viability” value was 94.3%.
In the case of `O=[N+]([O-])c1ccc(Cl)c2c1C1C=CCC1C(c1ccccn1)N2` (centres undefined) it was 94.9%; in that of `Cc1c(OCC(=O)NCCCN2CCCC2=O)ccc2c3c(c(=O)oc12)CCCC3`, 95.5%.
In the case of `Cc1cc(=O)c2c(o1)C(=O)c1occc1C2=O` it was 101%; in that of `C/C(=C/CCC(C)[C@H]1CC[C@@]2(C)C3=C(CC[C@]12C)[C@@]1(C)CCC(=O)C(C)(C)[C@@H]1CC3)C(=O)O` (some centres undefined), 82.7%; in that of `CCOc1cc(C2CC(=O)N3CN(C4CCCCC4)CSC3=C2C#N)ccc1O` (centres undefined), 95.7%.
Next, `N#CC1=C(N)N(c2ccc(Br)cc2)C2=C(C(=O)CCC2)C1c1cccnc1` (centres undefined): 93.9%; `Cc1[nH]n(-c2ccccc2)c(=O)c1N=Nc1ccccc1C(=O)O`: 81.8%; `COc1cc(/C=C2/C(=O)NN(c3cccc(C)c3)C2=O)cc([N+](=O)[O-])c1O`: 98.2%.
For `COc1cc(/C=C2\S/C(=N/S(=O)(=O)c3ccccc3)NC2=O)c([N+](=O)[O-])cc1OC`, the “viability” value was 106%.
As for `COc1cc(/C=C2/C(=O)NN(c3ccc(F)cc3)C2=O)cc([N+](=O)[O-])c1O`, the “viability” value was 92.3%.
As to `O=C(O)CN1C(=O)/C(=C2\SC(=S)N(C(Cc3ccccc3)C(=O)O)C2=O)c2ccccc21` (centres undefined), the “viability” value was 102%.
In the case of `O=C(O)c1cnn2c(C(F)(F)F)cc(-c3ccccc3)nc12` it was 92.9%.
In the case of `O=C1Nc2ccc(Cl)cc2C12Nc1ccccc1-c1nnc(SCc3ccccc3F)nc1O2` (centres undefined) it was 102%; in that of `Cc1csc(N/N=C/c2ccc(O)c([N+](=O)[O-])c2)n1`, 90.3%.
`Cc1cc(O)c(C(C)C)cc1N=Cc1ccccc1[N+](=O)[O-]`: the “viability” value was 103%.
In the case of `Cc1ccc(S(=O)(=O)Nc2nc(-c3ccc(F)cc3)cs2)cc1` it was 106%; in that of `Cc1nc(COC(=O)c2cc(O)c3ccccc3c2O)cs1`, 97.2%.
In the case of `CC(=O)c1cc(O)c2ccccc2c1O`, the “viability” value was 94.9%.
Next, `NC(=O)COc1ccc(/C=C2\C(=O)ON=C2c2ccccc2)cc1`: 107%; `CC(=O)N1CCn2c3c(c(=O)c4cc(C)ccc42)CCC31` (centres undefined): 104%.
In the case of `O=C(O)c1ccc(Cl)c(S(=O)(=O)Nc2ccc(S(=O)(=O)Nc3cccc(Cl)c3)cc2)c1` it was 103%.
In the case of `Cc1ccc(SCc2[nH]nc3c2C(c2ccc(C)o2)C(C#N)=C(N)O3)cc1` (centres undefined) it was 96.4%; in that of `Cc1ccc(C2C(C#N)=C(N)OC3=C2C(=O)CC(C)(C)C3)s1` (centres undefined), 98.2%.
As to `CCS(=O)(=O)c1nc(S(=O)(=O)c2ccc(C)cc2)c(N2CCCC2)s1`, the “viability” value was 92.6%.
Next, `C=CCNc1cc(N2CCCC2)ccc1[N+](=O)[O-]`: 88%.
In the case of `O=C(O)CC/C(=C\c1ccc(N2CCCC2)c([N+](=O)[O-])c1)c1nc2ccccc2s1` it was 93.8%; in that of `COc1ccc(/C=C2/SC(=S)N(CC(=O)O)C2=O)cc1OCc1ccc(Cl)cc1`, 95.3%; in that of `COc1ccc(O)c(C(=O)c2cc(SCC(=O)O)c3nc4sc5c(c4c(=O)n3c2)CCCC5)c1`, 104%.
In the case of `O=C(O)CSc1cc(C(=O)c2ccccc2O)cn2c(=O)c3c4c(sc3nc12)CCCC4` it was 99.5%; in that of `O=C(CNc1ccc2ccccc2c1)N/N=C/c1ccncc1`, 85.9%.
On to `CN(C)c1cccc(C(=O)OC(C(=O)Nc2ccc([N+](=O)[O-])cc2Br)c2ccccc2)c1` (centres undefined), for which the “viability” value is 96.1%.
In the case of `CC1=NN(C(=S)Nc2ccccc2)C(c2ccccc2)C1` (centres undefined) it was 94.9%; in that of `Cc1cccc(C2C3=C(Nc4[nH]n(-c5ccccc5)c(=O)c42)c2ccccc2C3=O)c1` (centres undefined), 89.5%.
For `COc1cc(N2CCCC2)c(OC)cc1C=O`, the “viability” value is 95.6%.
In the case of `COc1ccc(S(=O)(=O)CC(=O)c2cc3cccc(C)c3oc2=O)cc1` it was 99.1%.
